A selection: hits, their analogues and other compounds. The true share with any hit is near 8%.
KB-V1 cytotox – qHTS assay for MDR1-selective chemotherapeutics: Primary screen using the drug-selected MDR subline cells KB-V1. KB-V1 MDR cells viability, CellTiter-Glo, 72 h. Potency, µM (titrated, usually from 46.1 µM), hits mostly cytotoxic. 400,000 tested, 3.4% active. AID 1347076, 2019; note: % is set by controls: 0 for no effect and ±100 for the full control effect; nearly all actives have a fitted effect of over 60% in size
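Compound-treated KB-V1 multidrug-resistant cells, 72 h, 37 degrees C; viability by CellTiter-Glo. Fitted qHTS curves give the values.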
HT1080 IDH1KD tx – qHTS for induction of synthetic lethality in tumor cells producing 2HG: qHTS for the HT-1080-IDH1KD cell line; HT-1080 IDH1 knockdown viability, ATP luminescence, 48 h; Potency, µM (highest dose often 46.1 µM), inactives show at the highest dose activity, negative = toxicity, most hits filed as cytotoxic; 360,000 tested, 2% active;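 note: 0% = DMSO wells and -100% = cell-free medium wells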
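In this qHTS, HT-1080 cells depleted of IDH1 are exposed for 48 h at 37 °C to compound titrations. Toxicity is scored from CellTiter-Glo luminescence, with DMSO as full viability and medium alone as none.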
HT1080-NT tox – qHTS for induction of synthetic lethality in tumor cells producing 2HG: qHTS for the HT-1080-NT fibrosarcoma cell line. Potency, µM (series often up to 46.1 µM), without a hit: at the highest dose activity, negative = less viability, hits mostly cytotoxic. 360,000 tested, 1.6% active. AID 686970, 2013. HT-1080-NT fibrosarcoma viability, CellTiter-Glo ATP luminescence, 48 h;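 note: NT is the 2HG producing partner of a matched IDH1 knockdown line; 0% = DMSO-treated cells and -100% = media-only wells without cells; nearly all actives have a fitted effect of over 55% in size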
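A 48-hour cytotoxicity screen used HT-1080-NT cells plated 2 hours before compound delivery. ATP-based CellTiter-Glo luminescence measured viability, normalized to DMSO and no-cell controls.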
KB-3-1 cytotox – qHTS assay for MDR1-selective chemotherapeutics: Primary screen using the parental adenocarcinoma cell KB-3-1 | 400,000 tested, 1.4% active | AID 1347075, 2019 | KB-3-1 viability, CellTiter-Glo ATP luminescence, 72 h | Potency, µM (highest dose often 46.1 µM), most hits filed as cytotoxic; note: % is set by controls: 0 for no effect and ±100 for the full control effect; nearly all actives have a fitted effect of over 60% in size
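Cytotoxicity measured as CellTiter-Glo luminescence after 72 h at 37 C. Compound titrations were pinned onto drug-naive KB-3-1 parental adenocarcinoma cells grown in DMEM with 10% FBS, and normalized data fitted to concentration-response curves.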
MCF10A rereplic – A quantitative high throughput screen for small molecules that induce DNA re-replication in MCF 10a normal breast cells; MCF 10A DNA re-replication, Hoechst nuclear intensity, 48 h; Potency, µM (highest dose often 46.1 µM), without a hit: at the top dose activity, positive = re-replication, hits mostly activators; 350,000 tested, 2.9% active; note: % of control where 0% means no effect; nearly all actives have a fitted effect of over 50% in size
SW480 rereplic – A quantitative high throughput screen for small molecules that induce DNA re-replication in SW480 colon adenocarcinoma cells; 340,000 tested, 1.8% active; Potency, µM (highest dose often 46.1 µM), for the others: at the highest dose re-replication activation, actives largely listed as activators; AID 624297, 2012; SW480 DNA re-replication, Hoechst DNA content imaging, 48 h; note: % of control where 0% means no effect; nearly all actives have a fitted effect of over 55% in size
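Readout is total intensity of Hoechst-stained nuclei, excited at 405 nm and collected at 500-530 nm. Compound treatment lasted 48 hr at 37 C in 5% CO2 before staining.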
An asterisk follows results filed as active; i = inactive; ? = inconclusive; nt = no result given. Calls come from the whole dose curve; as a rule, active = well fitted curve in the direction sought with a large enough effect; inconclusive = small, poorly fitted or top-dose-only effect, or another doubt; inactive = no such curve, though single readings can be large; an effect the other way counts as inactive or inconclusive. Potency is the fitted concentration of half-maximal effect.

SMILES	KB-V1 cytotox	HT1080 IDH1KD tx	HT1080-NT tox	KB-3-1 cytotox	MCF10A rereplic	SW480 rereplic
COC(=O)N/N=C/c1ccc(-c2cc(Cl)ccc2Cl)o1	20.6µM*	1.9%	-1.6%	?	?	-3.3%
COc1cccc(CNc2nc3cc(-c4ccccc4)sc3c(=O)n2C)c1OC	i	?	?	23.1µM*	nt	nt
CCC(CC)C(=O)N1c2ccccc2C(C)(c2ccccc2)CC1(C)C (stereo not drawn)	i	nt	nt	i	nt	nt
COc1ccc(N2C(=O)c3ccccc3NC2c2ccc(OC)c(COc3ccc(NC(C)=O)cc3)c2)cc1 (stereo not drawn)	i	nt	nt	i	nt	nt
S=C(NNc1ccc2ccccc2c1)NC1CCCCC1	?	-13.5%	-3.4%	?	4.61µM*	?
Cc1ccc(-n2cccc2C(=S)N=P(N(C)C)(N(C)C)N(C)C)cc1	3.26µM*	8.2µM*	?	8.2µM*	?	?
O=C(NCC(c1cccs1)N1CCOCC1)c1cc([N+](=O)[O-])cc([N+](=O)[O-])c1 (stereo not drawn)	23.1µM*	-4.0%	-0.5%	i	-2.6%	-16.5%
CCOc1ccc(-n2c(-c3ccccc3)c[n+]3c2CCC3)cc1	?	8.2µM*	?	i	2.7%	16.1%
CC(C)C(=O)N1CCC(c2nc(-c3ccc(S(=O)(=O)N4CCN(C)CC4)cc3)no2)CC1	i	4.9%	5.7%	i	-7.9%	-4.2%
CCOC(=O)Cn1c(=O)n(-c2ccccc2OC)c2nc(-c3ccc(C(C)C)cc3)nc(C(N)=O)c21	i	nt	nt	i	nt	nt
CCOc1ccc(C(CCc2ccccc2)NC(=O)c2ccccc2OC)cc1OCC (stereo not drawn)	?	?	?	i	20.6µM*	?
S=C(NCCc1ccccn1)Nc1cc(Cl)cc(Cl)c1	i	-16.0%	?	i	?	5.6%
Cc1ccccc1OCC(=O)N/N=C/c1cccc2cccnc12	?	?	-13.7%	i	17.4%	?
O=C(NC(c1ccccc1)c1ccc2ccccc2n1)C1CCN(Cc2cccc(C(F)(F)F)c2)CC1 (stereo not drawn)	?	14.6µM*	?	?	nt	nt
O=C(C1=NNCC1c1ccccc1)C1CO1 (stereo not drawn)	i	-0.1%	-9.7%	i	23.1µM*	16.4µM*
CC1(C)CC(=O)C2=C(C1)c1c(ccc3ncccc13)NC2c1cccs1 (stereo not drawn)	5.8µM*	4.11µM*	3.26µM*	3.66µM*	9.2µM*	?
Cc1ccc2c(c1)c(=O)c1ccccc1n2CCCC(=O)Nc1ccc(F)cc1F	i	nt	nt	i	nt	nt
O=C(CSc1nc(C2CCCCC2)n(-c2ccccc2)n1)NCCN1C(=O)CSC1=O	i	-3.3%	3.4%	i	2.5%	-8.7%
Cc1cc(NS(=O)(=O)c2ccccc2)cc(Cl)c1O	16.4µM*	-7.6%	-10.4%	i	2.1%	8.8%
Cc1ccc(-n2c(CCC(=O)O)ccc2-c2cccs2)cc1Cl	?	nt	nt	i	nt	nt
Cc1ccc(C(=O)C2Oc3ccccc3C3CC(c4ccc(C)cc4)=NN23)cc1 (stereo not drawn)	20.6µM*	9.3%	7.8%	i	9.6%	1.2%
CN1CCN(c2ccnc(N(C)CCCCCCN)n2)CC1	i	nt	nt	?	nt	nt
CCOc1ccc(CCNC(=O)c2ccc3c(c2)c(C)c(C)n3C)cc1	i	nt	nt	i	nt	nt
N#Cc1ccc(Oc2ccc(-c3nc4ccccc4nc3-c3ccccc3)cc2)cc1C#N	20.6µM*	-10.5%	-9.4%	i	10.8%	-15.2%
COc1ccccc1NC(c1cccnc1)c1ccc2cccnc2c1O (stereo not drawn)	?	?	-15.2%	i	?	?
SMILES	KB-V1 cytotox	HT1080 IDH1KD tx	HT1080-NT tox	KB-3-1 cytotox	MCF10A rereplic	SW480 rereplic
CCC[C@@H](CN1CCC[C@H]1CN1C(N)=NC[C@@H]1Cc1ccccc1)N1C[C@@H]([C@H](C)CC)N(CCCC2CCCC2)C1=N	i	?	?	?	18.4µM*	?
O=C(N/N=C/c1ccc[nH]1)c1ccccc1O	5.17µM*	-11.0%	-15.3%	?	-31.7%	?
Cc1ccc(-n2ncc(C(=O)NCC3CCN(C4CCCC4)C3)c2C2CCN(C(=O)OC(C)(C)C)CC2)cc1 (stereo not drawn)	i	?	23.1µM*	?	15.6%	?
Cc1ccc(OCCCCn2c(-c3ccc(Cl)cc3)nc3ccccc3c2=O)cc1	i	nt	nt	i	nt	nt
CCN1CCN(c2cc(C)c3cc(NC(=S)NCCCN4CCc5ccccc5C4)ccc3n2)CC1	i	20.6µM*	20.6µM*	i	-4.8%	25.0%
O=C(N/N=C/c1ccc([N+](=O)[O-])o1)c1ccncc1	i	18.4µM*	?	i	152.6%	1.9%
O=C(Nc1ccccc1)c1cccnc1N1CCOCC1	i	3.2%	?	?	3.9%	0.1%
CCN(CC)CCCNC(=O)c1sc2ncn(CC(=O)Nc3ccc(C)c(Cl)c3)c(=O)c2c1C	i	-25.3%	-15.2%	i	-7.2%	18.4µM*
O=C(Nc1ccc2c(c1)OCO2)C1Cc2c(-c3ccncc3)ccnc2O1 (stereo not drawn)	i	8.5%	22.4%	i	nt	nt
CCOC(=O)CC1CCCCN1C(=O)c1cc(COc2cccc3cnccc23)on1 (stereo not drawn)	?	4.11µM*	23.1µM*	i	?	-30.5%
O=C(NCc1ccc(Cl)cc1)C1CCN(S(=O)(=O)Cc2ccccc2)CC1	i	nt	nt	i	nt	nt
CCCCOc1ccccc1NC(=O)C=C(C)C	i	11.1%	0.2%	i	-3.2%	-8.7%
Oc1ccccc1N1CCN(c2ncnc3scc(-c4ccccc4)c23)CC1	?	?	?	?	20.6µM*	?
O=C(NNc1nc(-c2ccccc2)cs1)c1ccccc1	16.4µM*	-26.5%	-10.5%	?	?	21.3%
O=C1Nc2ccccc2N(O)N1c1ccc(Cl)cc1	i	8.8%	-0.3%	i	?	-1.8%
CN=C(Nc1ccc2c(c1)OCO2)SC1CC(=O)N(c2ccccc2)C1=O (stereo not drawn)	18.4µM*	-12.4%	-15.5%	i	6.3%	0.4%
